# Experimental data reported in PubChem BioAssay (NCATS).
# Records with an inconclusive call do not appear. A call without a number means that no potency is given here. Active and inactive are the calls of the source. The call rests on the fitted dose curve; in most records, active means well fitted cell-killing curve with a large enough effect; inconclusive means small, poorly fitted or top-dose-only effect; inactive means flat fitted curve, though single readings scatter.
# Assay: qHTS of pediatric cancer cell lines to identify multiple opportunities for drug repurposing: Confirmatory screen for A673 cells (AID 1347110);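 further: cells exposed to compound for 48 h before the viability read; nearly all actives have a fitted effect of over 65% in size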
# Conditions: A673 Ewing sarcoma cell viability; series mostly up to 45.9 µM
# How it was run: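 Forty-eight-hour viability assay. Follow-up compounds ran at 11-point dilutions; positive control bortezomib at 2.3 uM final, neutral control DMSO.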
# Potency means the concentration at half of the fitted maximal effect.
row,Structure (SMILES),Potency
1,CCCCC(CC)CNC(=O)CC(C)OC(=O)CCC(=O)O (stereo not drawn),2.61 µM (active)
2,CCN(CC)CC(=O)OCC(=O)[C@@]1(O)CC[C@H]2[C@@H]3CCC4=CC(=O)CC[C@]4(C)[C@H]3[C@@H](O)C[C@@]21C,inactive
3,CCOC(=O)O[C@]1(C(=O)OCCl)CC[C@H]2[C@@H]3CCC4=CC(=O)C=C[C@]4(C)[C@H]3[C@@H](O)C[C@@]21C,inactive
